Assay results as given in PubChem BioAssay.
Values without a mark were called inactive. Active and inactive are the calls of the source.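 The calls were made as follows, unless noted: active = compounds that lower viability of the colon cancer cells in the luminescence readout, with no numeric limit stated; inactive = the rest.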 Positions of bridges follow the written chain, without caps; N, C: chain ends. Non-standard residues stand in square brackets, D forms with d. Residues, ends and D or L forms follow the SMILES beside them. hArg = N=C(N)NCCCC[C@H](N)C(=O)O; Mpa = O=C(O)CCS

Assay: HCT116 colon cancer cell growth inhibition, primary screen, CellTiter-Glo luminescence, NPC library (AID 1117342;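 active = compounds that lower survival of HCT116 colon cancer cells in the luminescence readout, no numeric limit stated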)
Settings: at 20 µM (top of the series)

| Structure (SMILES) | inhibition of viability |
| --- | --- |
| C/C(=C(/OCCOc1ccc(Cl)cc1)c1ccc(Cl)cc1Cl)n1ccnc1 | 102% (active) |
| Cc1ccc(-c2ccccc2C#N)cc1 | -1.3% |
| COc1cc(NS(=O)(=O)c2ccc(N)cc2)nc(C)n1 | -4.3% |
| C=C(C)C(=O)OCC(O)CO (stereo not drawn) | 1.9% |
| CC(C)CCCC(C)CCCC(C)CCCCC(C)CCCC(C)CCCC(C)C (stereo not drawn) | -10.1% |
| Cc1cc(O)c(C)c(C)c1O | -1.8% |
| Cc1cc(O)c(Cl)c(C)c1Cl | -6.7% |
| C/C=C(/C(=C/C)c1ccc(OC(C)=O)cc1)c1ccc(OC(C)=O)cc1 | 108% (active) |
| C=CCN1CCc2nc(N)sc2CC1 | -4% |
| COc1ccccc1OCC1CNC(=O)O1 (stereo not drawn) | 4.4% |
| O=P(O)(O)C(O)(Cc1cnc2ccccn12)P(=O)(O)O | 13.5% (active) |
| O=C(O)CNC(=O)c1ccccc1I | 4.1% |
| CC(=O)Nc1ccc(OC(=O)c2ccccc2OC(C)=O)cc1 | -5.8% |
| CCN1CCCC1CN (stereo not drawn) | 32.2% |
| CCOc1ccc(C(=O)OCCN(CC)CC)cc1 | 43.8% |
| O=C(NCCc1c[nH]c2ccccc12)c1cccnc1 | -5.5% |
| CCC(Cc1c(I)cc(I)c(O)c1I)C(=O)O (stereo not drawn) | -22.9% |
| CC(O)CCCCn1c(=O)c2c(ncn2C)n(C)c1=O (stereo not drawn) | 0.8% |
| C[C@]12C=CC(=O)C=C1[C@@H](F)C[C@@H]1[C@@H]2[C@@H](O)C[C@@]2(C)[C@H]1CC[C@]2(O)C(=O)CO | 5% |
| NCC(=O)O | -28% |

| Structure (SMILES) | inhibition of viability |
| --- | --- |
| CCOCCn1c(C2CCN(CCc3ccc(C(C)(C)C(=O)O)cc3)CC2)nc2ccccc21 | -1.6% |
| C[C@H]1C[C@H]2[C@@H]3CCC4=CC(=O)C=C[C@]4(C)[C@@]3(Cl)[C@@H](O)C[C@]2(C)[C@@]1(O)C(=O)CO | 15.8% |
| NC(=O)[C@@H]1CSSCCC(=O)N[C@@H](CCCCN=C(N)N)C(=O)NCC(=O)N[C@@H](CC(=O)O)C(=O)N[C@@H](Cc2c[nH]c3ccccc23)C(=O)N2CCC[C@H]2C(=O)N1 ([Mpa][hArg]GDWPC-NH2; disulfide 1-7) | 9.3% |
| COC(=O)C1=C(C)NC(COC(N)=O)=C(C(=O)OC(C)C)C1c1cccc(Cl)c1Cl (stereo not drawn) | 99.8% (active) |
| C[N+](C)(CCOc1ccccc1)Cc1cccs1 | 27.5% |
| O=C(O)c1[nH]n(-c2ccc(S(=O)(=O)O)cc2)c(=O)c1N=Nc1ccc(S(=O)(=O)O)cc1 | 4.2% |
| c1ccc(OCc2ccc(CCCN3CCOCC3)cc2)cc1 | 54.5% (active) |
| CCS(=O)(=O)c1ccc(OC)c(C(=O)OC)c1 | 7.3% |
| COC(=O)/C=C(/C)N | -17.5% |
| N#CCC(=O)NN | 1.9% |
| Nc1nc(-c2ccccc2)c(Br)c(=O)[nH]1 | -10.9% |
| CCCCCC=CCC=CCCCCCCCC(=O)OCC | 17.5% |
| CCCCCCCC/C=C\CCCCCCCCN | 33.8% |
| C/C(=C(\CCO)SS/C(CCO)=C(\C)N(C=O)Cc1cnc(C)nc1N)N(C=O)Cc1cnc(C)nc1N | 0.6% |
| Cc1onc(-c2c(F)cccc2Cl)c1C(=O)Cl | 0.4% |
| CSCC[C@H](N)C(=O)O | 0.5% |
| CCCCCC(N)=O | 2.8% |
| CCCCCCCCCCCCCCCCCCN(C)C | 43.3% |
| O=C(Cn1ccnc1[N+](=O)[O-])NCc1ccccc1 | 1.8% |

Assay: CellTiter-Glo luminescent readout of SW480 viability loss, NPC library primary (AID 1117343)
Settings: CellTiter-Glo luminescence; at 20 µM (top of the series)

| Structure (SMILES) | viability decrease (inhibition) |
| --- | --- |
| C/C(=C(/OCCOc1ccc(Cl)cc1)c1ccc(Cl)cc1Cl)n1ccnc1 | 143% (active) |
| Cc1ccc(-c2ccccc2C#N)cc1 | -24.5% |
| COc1cc(NS(=O)(=O)c2ccc(N)cc2)nc(C)n1 | -9% |
| C=C(C)C(=O)OCC(O)CO (stereo not drawn) | -10.3% |
| CC(C)CCCC(C)CCCC(C)CCCCC(C)CCCC(C)CCCC(C)C (stereo not drawn) | 22.4% |
| Cc1cc(O)c(C)c(C)c1O | -15.7% |
| Cc1cc(O)c(Cl)c(C)c1Cl | -0.8% |
| C/C=C(/C(=C/C)c1ccc(OC(C)=O)cc1)c1ccc(OC(C)=O)cc1 | 129% (active) |
| C=CCN1CCc2nc(N)sc2CC1 | 2.6% |
| COc1ccccc1OCC1CNC(=O)O1 (stereo not drawn) | 15.3% |
| O=P(O)(O)C(O)(Cc1cnc2ccccn12)P(=O)(O)O | 3.6% |
| O=C(O)CNC(=O)c1ccccc1I | 10.4% |
| CC(=O)Nc1ccc(OC(=O)c2ccccc2OC(C)=O)cc1 | -3% |
| CCN1CCCC1CN (stereo not drawn) | 43.3% |
| CCOc1ccc(C(=O)OCCN(CC)CC)cc1 | 20.4% |
| O=C(NCCc1c[nH]c2ccccc12)c1cccnc1 | 71.3% (active) |
| CCC(Cc1c(I)cc(I)c(O)c1I)C(=O)O (stereo not drawn) | 11.5% |
| CC(O)CCCCn1c(=O)c2c(ncn2C)n(C)c1=O (stereo not drawn) | 3.8% |
| C[C@]12C=CC(=O)C=C1[C@@H](F)C[C@@H]1[C@@H]2[C@@H](O)C[C@@]2(C)[C@H]1CC[C@]2(O)C(=O)CO | 19.5% |
| NCC(=O)O | -6.3% |

| Structure (SMILES) | viability decrease (inhibition) |
| --- | --- |
| CCOCCn1c(C2CCN(CCc3ccc(C(C)(C)C(=O)O)cc3)CC2)nc2ccccc21 | -6.3% |
| C[C@H]1C[C@H]2[C@@H]3CCC4=CC(=O)C=C[C@]4(C)[C@@]3(Cl)[C@@H](O)C[C@]2(C)[C@@]1(O)C(=O)CO | 70.7% (active) |
| NC(=O)[C@@H]1CSSCCC(=O)N[C@@H](CCCCN=C(N)N)C(=O)NCC(=O)N[C@@H](CC(=O)O)C(=O)N[C@@H](Cc2c[nH]c3ccccc23)C(=O)N2CCC[C@H]2C(=O)N1 ([Mpa][hArg]GDWPC-NH2; disulfide 1-7) | 0.7% |
| COC(=O)C1=C(C)NC(COC(N)=O)=C(C(=O)OC(C)C)C1c1cccc(Cl)c1Cl (stereo not drawn) | 123% (active) |
| C[N+](C)(CCOc1ccccc1)Cc1cccs1 | -11.3% |
| O=C(O)c1[nH]n(-c2ccc(S(=O)(=O)O)cc2)c(=O)c1N=Nc1ccc(S(=O)(=O)O)cc1 | -14% |
| c1ccc(OCc2ccc(CCCN3CCOCC3)cc2)cc1 | 34.7% (active) |
| CCS(=O)(=O)c1ccc(OC)c(C(=O)OC)c1 | -1.8% |
| COC(=O)/C=C(/C)N | 2.9% |
| N#CCC(=O)NN | 13.4% |
| Nc1nc(-c2ccccc2)c(Br)c(=O)[nH]1 | 11.9% |
| CCCCCC=CCC=CCCCCCCCC(=O)OCC | 30.9% |
| CCCCCCCC/C=C\CCCCCCCCN | 147% (active) |
| C/C(=C(\CCO)SS/C(CCO)=C(\C)N(C=O)Cc1cnc(C)nc1N)N(C=O)Cc1cnc(C)nc1N | -11.8% |
| Cc1onc(-c2c(F)cccc2Cl)c1C(=O)Cl | -2.6% |
| CSCC[C@H](N)C(=O)O | 0.4% |
| CCCCCC(N)=O | 44.1% |
| CCCCCCCCCCCCCCCCCCN(C)C | -27.7% |
| O=C(Cn1ccnc1[N+](=O)[O-])NCc1ccccc1 | 7.9% |
